According to the OligoGym collection:

Target: PRODH2
Assay: pooled miR-30 sensor sort-seq; sequence = guide strand
Conditions: shRNA

Compared with TTAAAATTGGAAACGCTGTAGT, AAACGCTGTAGTGTTATTGAAT is lower in sensor-assay potency score (higher = more potent): 0.00998 for the first, -0.964 for the second.

First: TTGAAAATACGGTTCTCACGTT
Second: TAGTGTTATTGAATACATTTGA
The sensor-assay potency score (higher = more potent) of the first is higher: -0.536 for the first, -0.549 for the second.

Going from TAACAGGTCCGGAGCATCCTGG to TTGCTTCCTCTTAAAATTGGAA, the sensor-assay potency score (higher = more potent) falls from -1.03 to -1.06.

Sequence TTATTGAATACATTTGAAAATA has a sensor-assay potency score (higher = more potent) of -1.75.

Target: PROM2
Assay: as above
Conditions: shRNA

Compared with TAGCTTGTTGGTATACTGGTTG, TTGACGGCAAAGATGATGCTGG is lower in sensor-assay potency score (higher = more potent): -0.045 for the first, -0.136 for the second.

Going from TATTTGGAGGTCTTGACGGCAA to TGTAGGTCTCGTATCTCTGCAC, the sensor-assay potency score (higher = more potent) rises from -0.214 to -0.146.

Compared with TTGGCTAGGACATCTGAGGTCT, TAGGACATCTGAGGTCTCCAGC is lower in sensor-assay potency score (higher = more potent): 0.382 for the first, -0.69 for the second.

Going from TTGTGCTCTGTCTTCACTCGTC to TTGGGGGACATCAGAGACCAGG, the sensor-assay potency score (higher = more potent) falls from 0.345 to -1.48.

First: TTCTCCTCCTGGACCATGCTGG
Second: TTCAGCTCTTGCACCACGCTGG
The sensor-assay potency score (higher = more potent) of the first is lower: -0.874 for the first, -0.154 for the second.

First: TTGAGCTGCAGGACTGTCCAGA
Second: TCACACAGGATCACACGGCTGT
The sensor-assay potency score (higher = more potent) of the first is lower: -0.114 for the first, 0.353 for the second.
